Compound in the assay: CCc1cnn2c(NCc3ccc[n+]([O-])c3)cc(N3CCCC[C@H]3CCO)nc12 [dinaciclib]
The assay is described as follows: cell viability remaining relative to DMSO control; higher = less cytotoxic (more viable cells). To be noted: 100 nM; 24 h. The protocol:
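Solid tumor cell lines were treated with dinaciclib (100 nM) for 24 hr. Viability was measured by CellTiter-Glo ATP luminescence and expressed as % of DMSO-treated control wells (mean of 2-6 plates, triplicate wells per plate).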
For the target H69, the cell viability remaining was determined as 87.1%.
On to HCC1187, for which the cell viability remaining was 21.6%.
Turning to T47D, the cell viability remaining is 87.6%.
As to SKCO1, the cell viability remaining was found to be 89.8%.
As to SW1463, the cell viability remaining was determined as 87.4%.
As to C32, the cell viability remaining amounted to 83%.
For the target AGS, the cell viability remaining was 46.7%.
For IGROV1 the value was 103%.
Under H1437 stands 41.9%; under HS839T, 97.6%; under MCAS, 82.8%.
On to T84, for which the cell viability remaining was found to be 76.2%.
For H28 the value was 107%.
On to H747, for which the cell viability remaining amounted to 73%.
In the case of BT549, the cell viability remaining was 51.3%.
With SNB19, the cell viability remaining came to 70.1%.
Under SKMEL1 stands 68.9%.
Take SKOV3: the cell viability remaining is 81.1%.
Take TYKNU: the cell viability remaining turned out to be 83.8%.
On to LS1034, for which the cell viability remaining was found to be 75%.
Under BT483 stands 83.9%.
In the case of H1944, the cell viability remaining was determined as 76.9%.
In the case of COLO205, the cell viability remaining amounted to 22.4%.
On to SW900, for which the cell viability remaining stood at 74.3%.
In the case of CHP212, the cell viability remaining amounted to 19.7%.
As to CALU6, the cell viability remaining amounted to 58.4%.
HS600T: the cell viability remaining is 93.8%.
Regarding CHAGOK1, the cell viability remaining came to 52.5%.
For the target MDAMB468, the cell viability remaining turned out to be 29.1%.
As to A2058, the cell viability remaining is 18.4%.
For the target MSTO211H, the cell viability remaining came to 68.4%.
Turning to HEC151, the cell viability remaining was determined as 39%.
Turning to OAW42, the cell viability remaining was found to be 44.2%.
Under H2052 stands 91.9%; under SW480, 81.7%.
SKBR3: the cell viability remaining is 51.1%.
For CCFSTTG1 the value was 70.6%; for DU4475, 72.3%; for WM2664, 68.9%.
For A101D the value was 33.9%.
